Data as given in PubChem BioAssay (EPA / NIEHS).
Records with an inconclusive call do not appear. Activity calls are given as the source filed them. How the source made its calls: active means hit-call score of the fitted dose curve at least 0.9, where 1 is the maximum; inconclusive means response in the unintended direction; inactive means score below 0.9.

Molecular target: Cellular tumor antigen p53 (Homo sapiens) (UniProt P04637)
Assay: TOX21_p53_BLA_p3_ratio: Tox21 HCT-116 p53 Agonism Beta-lactamase Assay, Ratio, Phase 3 (AID 2283596)
Method in brief: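 HCT116 p53-bla cells (4000/well) given compound in DMSO (217-fold dilution) after 5 h, incubated 16 h at 37C. CCF4-AM substrate 2 h at room temperature; 460/530 nm emission ratio, gain fitted against DMSO.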

Sequence of Cellular tumor antigen p53 (Homo sapiens) (P04637 whole entry, looked up): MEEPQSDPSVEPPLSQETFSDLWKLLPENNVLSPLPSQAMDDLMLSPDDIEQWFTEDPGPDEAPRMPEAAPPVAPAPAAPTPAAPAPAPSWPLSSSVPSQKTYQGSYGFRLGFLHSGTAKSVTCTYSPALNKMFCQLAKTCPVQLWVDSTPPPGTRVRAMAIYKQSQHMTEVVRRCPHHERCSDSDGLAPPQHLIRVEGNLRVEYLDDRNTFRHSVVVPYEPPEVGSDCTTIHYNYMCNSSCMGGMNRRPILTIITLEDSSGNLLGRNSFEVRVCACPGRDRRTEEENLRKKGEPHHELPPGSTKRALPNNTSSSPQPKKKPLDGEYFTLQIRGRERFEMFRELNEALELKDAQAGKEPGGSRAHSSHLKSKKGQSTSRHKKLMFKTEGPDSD

Row | SMILES | outcome
1 | CC(CNC(=O)c1cccnc1)NC(=O)c1cccnc1 (stereo not given) | inactive
2 | C[C@@H]1C[C@H]2[C@@H]3CCC4=CC(=O)C=C[C@]4(C)[C@@]3(F)[C@@H](O)C[C@]2(C)[C@@]1(O)C(=O)COC(=O)c1cccc(S(=O)(=O)O)c1 | inactive
3 | CCOC(=O)[C@H](CCc1ccccc1)N[C@H]1CS[C@H](c2cccs2)CN(CC(=O)O)C1=O | inactive
4 | Cc1nc2n(c(=O)c1CCN1CCC(c3noc4cc(F)ccc34)CC1)CCCC2 | inactive
5 | CCOc1ccc(O)cc1 | inactive
6 | CC(=O)OCC(=O)[C@@]1(O)[C@H](OC(C)=O)C[C@H]2[C@@H]3CCC4=CC(=O)C=C[C@]4(C)[C@@]3(F)[C@@H](O)C[C@@]21C | inactive
7 | O=Cc1ccc(Cl)c(Cl)c1 | inactive

Test system: not listed separately
Assay: TOX21_p53_BLA_p4_viability: Viability Assessment in the Tox21 HCT-116 p53 Agonism Beta-lactamase Assay, Phase 4 (AID 2283597);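 further: hits lower the luminescence signal meaning cytotoxicity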
Method in brief: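 HCT-116 p53-bla cells, 4000/well, dosed after 5 h attachment and incubated 16 h at 37 °C, 5% CO2. Viability from CellTiter-Glo ATP luminescence after 30 min at room temperature, taken after the beta-lactamase read; loss of signal indicates cytotoxicity.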

Row | SMILES | outcome
8 | Cc1nc2n(c(=O)c1CCN1CCC(c3noc4cc(F)ccc34)CC1)CCCC2 | inactive
9 | CC(=O)OCC(=O)[C@@]1(O)[C@H](OC(C)=O)C[C@H]2[C@@H]3CCC4=CC(=O)C=C[C@]4(C)[C@@]3(F)[C@@H](O)C[C@@]21C | inactive
10 | O=Cc1ccc(Cl)c(Cl)c1 | inactive
